Calls of active or inactive are those of the source. Rule for the calls: active = hit-call score of the fitted dose curve at least 0.9, where 1 is the maximum; inactive = score below 0.9.

The nature of this assay: CEETOX_H295R_CORTIC: CeeTox H295R High-throughput Steroidogenesis Assay for Corticosterone (CORTIC) (AID 2283437).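 Note: corticosterone secreted into medium quantified by mass spectrometry.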 The conditions noted are these: actives raise or lower the signal. The protocol: CEETOX_H295R is a cell-based, multiplexed-readout assay that uses H295R, a human adrenal gland cell line, with measurements taken at 48 hours after chemical dosing in a 96-well plate.CEETOX_H295R_CORTIC is one of 23 assay component(s) measured or calculated from the CEETOX_H295R assay. It is designed to make measurements of hormone induction, a form of inducible reporter, as detected with absorbance signals by HPLC-MS-MS technology.Data from the assay component CEETOX_H295R_CORTIC was analyzed into 1 assay endpoint. This assay endpoint, CEETOX_H295R_CORTIC, was analyzed with bidirectional fitting relative to DMSO as the negative control and baseline of activity. Using a type of inducible reporter, gain or loss-of-signal activity using HPLC-MS-MS was used to understand synthesis of Corticosterone in H295R cell line at 48hr of chemical exposure. To generalize the intended target to other relatable targets, this assay endpoint is annotated to the steroid hormone intended target family, where the subfamily is glucocorticoids.
Cell culture and media preparation procedures were conducted in accordance with OECD Test No. 456 guidelines, with minor modifications. H295R cells (ATCC CRL-2128) were expanded for 5 passages and frozen in batches in liquid nitrogen. Prior to the steroidogenesis assay, H295R cells were thawed and passed at least 4 times. The maximum passage was 10. Cells were maintained in a 1:1 mixture of DMEM/F12 supplemented with 5ml/L ITS+ Premix (BD Bioscience) and 12.5 ml/L Nu-Serum (BD Bioscience). After seeding cells into 96-well plates at 50-60% confluency, cells were allowed to adhere overnight. Prior to chemical testing, culture medium was replaced with 175 uL medium containing 10 uM forskolin to stimulate steroidogenesis for 48 hours. Following prestimulation, forskolin medium was replaced with medium containing test chemical solubilized in DMSO (ensuring a final concentration of 0.1% DMSO). Test chemicals were incubated for 48 hours, then the medium was removed and split into 2 vials containing approximately 75uL each, and stored at -80 C prior to hormone analysis. For steroid quantification, media samples were shipped to OpAns, LLC (Durham, NC) on dry ice, and samples were thawed to room temperature prior to liquid-liquid extraction. Steroid hormones were extracted from media samples using methyl tertbutyl ether (MTBE). An extra derivatization with dansyl chloride was included for estrogen (estrone and estradiol) detection only. Steroid hormones were separated by HPLC, eluted using a reverse phase C18 gradient with electrospray positive ionization, followed by quantification by tandem mass spectrometry (MS/MS). Data were acquired on a MassHunter Workstation Acquisition version B03.01 (Agilent Technologies, Inc.) and processed using MassHunter Quantitative Analysis for QQQ. Accuracy was determined for each hormone analyte from 3 standards to determine upper and lower limits of quantification (ULOQ and LLOQ, respectively) using a 7-point standard curve. Precision and accuracy of the extraction and quantification methods were calculated as the percent relative standard deviation (%RSD) of the spiked standards and percent spiked standard recovered, respectively. […] Test medium was removed following chemical exposure, and cell viability was evaluated in the same wells by MTT. MTT procedures were as follows: after removal of test medium, 500 uL of 0.5 mg/ml of 3-[4,5-dimethylthiazol-2-y]2,5-diphenyltetrazoliumbromide solution was added to the cells. Following a 4-hour incubation at 37 C and 5% CO2 to allow formazan-crystal formation, the MTT solution was removed and blue formazan salt crystals were solubilized using 500uL anhydrous isopropanol with shaking for 20 minutes. Absorbance was read at 570 and 650nm using a Packard Fusion microplate reader. Background correction of absorbance units was used to determine percent change relative to controls. […]
As to `CC1=CC(=O)CC(C)(C)C1`, the result was inactive.
The same measure, in the same setting: the entry for `CC(C)c1cccc(C(C)C)c1N1C(=O)c2ccc(O)cc2C1=O` is “inactive”; for `Cc1ccc(N)cc1O` it is “inactive”.
The term AC50 denotes the midpoint of the concentration-response curve, whichever way the signal moves. In the case of `Oc1ccc2c(c1)-c1ccccc1C2`, the concentration at half-maximal activity (AC50) is 11.5 µM (active).
With `CCOc1cccc(-n2cc(C(=O)N3CCN(c4cc(C(=O)O)c5ccccc5c4)CC3)nc2-c2ccc(C)cc2)c1`, the molecule was classed as inactive.
Take `CC(C)=CCCC(C)=CC=O`: the AC50 was 78.6 µM (active).
As for `Nc1ccc(Nc2ccccc2)cc1`, the outcome was inactive.
On to `COC(=O)c1c(Cl)c(Cl)c(C(=O)OC)c(Cl)c1Cl`, for which the half-maximal activity concentration (AC50) was 16.1 µM (active).
On to `O=c1[nH]c2ccc(S(=O)CCN3CCC(Cc4ccc(F)cc4)CC3)cc2o1` (configuration not stated), for which the AC50 was 1.56 µM (active).
As for `C=CCCCCCCCCC(=O)O`, the call was inactive.
On the same count and under the same terms, the entry for `COc1ccc(-n2nc(C(F)F)cc2-c2ccc(S(C)=O)cc2)cc1` (configuration not stated) is “inactive”; for `Cn1c(=O)cc(Oc2ccc(F)cc2F)c2cnc(NCC(C)(C)O)nc21` it is “inactive”.
In the case of `CCOC(=O)c1ccc(C2CCC(NC[C@H](O)COc3ccc(O)c(NS(C)(=O)=O)c3)CC2)cc1` (some centres not stated), the AC50 was 9.35 µM (active).
For the molecule `CC(C)CC(C)(O)C#CC(C)(O)CC(C)C` (configuration not stated), the call was inactive.
Still for that read-out and setting: the entry for `CC(C)(O)c1coc(S(=O)(=O)NC(=O)Nc2c3c(cc4c2CCC4)CCC3)c1` is “inactive”.
In the case of `Fc1ccccc1[C@@H](F)COC1CCC(Nc2ncnc3[nH]ncc23)CC1` (some centres not stated), the AC50 is 1.41 µM (active).
For the molecule `COc1ccc(/C=C/S(=O)(=O)NC(=O)c2ccc(C)cc2Cl)cc1`, the outcome was inactive.
Same read-out and setting: the entry for `Cc1ccc(O)cc1` is “inactive”.
Still for that read-out and setting: the entry for `CC[C@H]1CC[C@H](NCc2cc3c(cc2OC)[C@H]2C[C@H]2C(=O)N3C)[C@H](c2ccccc2)N1` is “inactive”.
As for `CC[C@H](C)C(=O)O[C@H]1C[C@@H](C)C=C2C=C[C@H](C)[C@H](CC[C@@H]3C[C@@H](O)CC(=O)O3)[C@H]21`, the concentration at half-maximal activity (AC50) is 0.094 µM (active).
In the case of `CCC(C)(C)C(=O)O[C@H]1C[C@@H](C)C=C2C=C[C@H](C)[C@H](CC[C@@H]3C[C@@H](O)CC(=O)O3)[C@H]21`, the molecule was classed as inactive.
Still for that read-out and setting: the entry for `COc1cccc(-c2ccc(/C=C\CN3CCCCCC3)cc2Cl)c1` is “inactive”.
